Source: PubChem BioAssay (NCI)
This is part of a sample that, as a whole, favours compounds with a hit. Of some 79,000 tested, about 15% had one in any assay. A number with no mark means an inactive call. Activity calls are given as the source filed them. No stated cut-off is given here; in the data, active means growth inhibition above about 70%; inactive means the rest.

assay: NCI Yeast Anticancer Drug Screen. Data for the mec2-1 strain (AID 157); conditions: S. cerevisiae mec2-1 strain, at 50.0 µM, active compounds read high
Outline: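 Each compound was tested on mec2-1 yeast, a strain altered in DNA damage repair or cell cycle control. Growth inhibition is reported relative to vehicle.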

| SMILES | growth inhibition |
| --- | --- |
| O=C(O)CC(C(=O)O)C1c2ccccc2-c2ccccc21 (stereo not given) | -27.2% |
| COc1ccc(C(=O)NNC(=O)c2ccccc2)cc1 | -42.5% |
| Cc1cc(NCCN(C)C)nc(Nc2ccc(Cl)cc2)n1 | 19.4% |
| O=C1CC2(C(=O)N1CN1CCOCC1)c1ccccc1-c1ccccc12 | -4.5% |
| CCCCCN(C(=O)c1ccccc1C(=O)N(CCCCC)c1ccccc1)c1ccccc1 | 7.85% |
| Brc1nccs1 | -21.4% |
| COC(=O)N/N=C(\C)CC(=O)Nc1ccc(Cl)cc1 | -32.6% |
| CCCCCCCCCC1OCCCO1 | 0.15% |
| CC(=O)OC(C)C(O)C(O)C(/C=C/C1CC=CC(=O)O1)OC(C)=O (stereo not given) | 9.45% |
| O=C1C=Cn2cc(-c3ccccc3)c(-c3ccccc3)c21 | -10.3% |
| CCOC(=O)CNC(=O)C(Cc1ccccc1)NC(=O)c1ccccc1NC(=O)c1ccccc1 (stereo not given) | 20.8% |
| CN(C)c1ccc2c(c1)Cc1cc(NC(=O)CCC(=O)O)ccc1-2 | 6.4% |
| CC(C)CCN(C(=O)CCl)c1ccccc1 | 32.6% |
| CC=NC(C)(C)C | -9.15% |
| CC(=O)CCCCCCCCCCCCCC(C)=O | -5.1% |
| CNCC(OCCc1ccccc1)c1ccc(O)c(O)c1 (stereo not given) | -1.9% |
| O=C(Nc1ccc(Cl)cc1C(=O)O)c1ccc([N+](=O)[O-])cc1 | 18.2% |
| Nc1ccn(C2OC(COC(=O)C34CC5CC(CC(C5)C3)C4)C(O)C2O)c(=O)n1 (stereo not given) | 0.4% |
| N#Cc1ccccc1N=Nc1nc(N)c(C(N)=O)[nH]1 | 13.7% |
| CC(=O)OC(Cc1ccc2ccccc2n1)(C(F)(F)F)C(F)(F)F | -16.1% |

| SMILES | growth inhibition |
| --- | --- |
| O=C(Nc1ccccc1Cl)c1ccc([N+](=O)[O-])cc1 | 15.4% |
| C=C(C)CNCCN | 22.1% |
| O=C1Cn2c(cc(=O)c3ccccc32)O1 | 13.6% |
| O=C1CCCCCCCCCCC1 | -62.7% |
| Cc1ccccc1-n1c(C)nc2cc(NC(N)=S)ccc2c1=O | -3.05% |
| CN(C)S(=O)(=O)c1nc2nc[nH]c(=O)c2[nH]1 | -20.4% |
| Cc1cc(C)nc(C)c1.[Cl-].[Cl-].[Cl-].[Cl-].[Pt+2] | 9.25% |
| CCN(CC)CCNC(=O)c1ccc(C)c(OCc2ccccc2)c1[N+](=O)[O-] | -9.25% |
| CN(C)CCOC(=O)C(O)C1CCCCC1 (stereo not given) | 12.8% |
| CC(C)CC(C)Cc1ccncc1 (stereo not given) | 1.65% |
| CN1CC2(CO)C(c3ccccn3)N(C)C(c3ccccn3)C(CO)(C1)C2O (stereo not given) | 16.4% |
| Oc1ccc(N=Cc2ccc3ccccc3n2)cc1 | 1.55% |
| CCCCCN(CCCCC)CC(O)c1cc(-c2ccccc2)nc2c(Cl)cc(Cl)cc12 (stereo not given) | -1.1% |
| CCOC(=O)C1C(c2cc(OC)c(OC)c(OC)c2)c2cc3c(cc2OC1(C)OC)OCO3 (stereo not given) | 5.4% |
| C[CH2][GeH][CH2]C.C[CH2][Ge]([CH2]C)[CH2]C | 97% (active) |
| CCOC(=O)C12CC(COc3ccc([N+](=O)[O-])cc3)ON1OC(COc1ccc([N+](=O)[O-])cc1)C2 (stereo not given) | 7.8% |
| CC1(c2ccccc2)OC1(C)c1ccccc1 (stereo not given) | -5.6% |
| CCNc1ccc(S(=O)(=O)O)cc1C(=O)O | 4.05% |
| CCC1([N+](=O)[O-])CC2C=CC1C2 (stereo not given) | -14.3% |
| CN(C)C1C(CO)C(CO)C1(C)C (stereo not given) | -8.5% |

assay: NCI Yeast Anticancer Drug Screen. Data for the sgs1 mgt1 strain (AID 161);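 further: 0% = growth of cultures given vehicle only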; conditions: S. cerevisiae sgs1 mgt1 strain, at 50.0 µM, active compounds read high
Outline: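 Test agents were incubated with a DNA-repair-mutant yeast strain. Growth was then read and compared against vehicle-treated controls.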

| SMILES | growth inhibition [%] |
| --- | --- |
| O=C(O)CC(C(=O)O)C1c2ccccc2-c2ccccc21 (stereo not given) | -40.4 |
| COc1ccc(C(=O)NNC(=O)c2ccccc2)cc1 | -14.8 |
| Cc1cc(NCCN(C)C)nc(Nc2ccc(Cl)cc2)n1 | 31.6 |
| O=C1CC2(C(=O)N1CN1CCOCC1)c1ccccc1-c1ccccc12 | 15.6 |
| CCCCCN(C(=O)c1ccccc1C(=O)N(CCCCC)c1ccccc1)c1ccccc1 | 15.8 |
| Brc1nccs1 | -13.2 |
| COC(=O)N/N=C(\C)CC(=O)Nc1ccc(Cl)cc1 | -28.2 |
| CCCCCCCCCC1OCCCO1 | 12.2 |
| CC(=O)OC(C)C(O)C(O)C(/C=C/C1CC=CC(=O)O1)OC(C)=O (stereo not given) | 23.6 |
| O=C1C=Cn2cc(-c3ccccc3)c(-c3ccccc3)c21 | -14 |
| CCOC(=O)CNC(=O)C(Cc1ccccc1)NC(=O)c1ccccc1NC(=O)c1ccccc1 (stereo not given) | 4.3 |
| CN(C)c1ccc2c(c1)Cc1cc(NC(=O)CCC(=O)O)ccc1-2 | 19.4 |
| CC(C)CCN(C(=O)CCl)c1ccccc1 | 52.4 |
| CC=NC(C)(C)C | -12.3 |
| CC(=O)CCCCCCCCCCCCCC(C)=O | -21.1 |
| CNCC(OCCc1ccccc1)c1ccc(O)c(O)c1 (stereo not given) | 36 |
| O=C(Nc1ccc(Cl)cc1C(=O)O)c1ccc([N+](=O)[O-])cc1 | 26.7 |
| Nc1ccn(C2OC(COC(=O)C34CC5CC(CC(C5)C3)C4)C(O)C2O)c(=O)n1 (stereo not given) | -35.5 |
| N#Cc1ccccc1N=Nc1nc(N)c(C(N)=O)[nH]1 | 11.2 |
| CC(=O)OC(Cc1ccc2ccccc2n1)(C(F)(F)F)C(F)(F)F | -8.05 |

| SMILES | growth inhibition [%] |
| --- | --- |
| O=C(Nc1ccccc1Cl)c1ccc([N+](=O)[O-])cc1 | 18.6 |
| C=C(C)CNCCN | 6.2 |
| O=C1Cn2c(cc(=O)c3ccccc32)O1 | 5.9 |
| O=C1CCCCCCCCCCC1 | -17.6 |
| Cc1ccccc1-n1c(C)nc2cc(NC(N)=S)ccc2c1=O | 0 |
| CN(C)S(=O)(=O)c1nc2nc[nH]c(=O)c2[nH]1 | -3.8 |
| Cc1cc(C)nc(C)c1.[Cl-].[Cl-].[Cl-].[Cl-].[Pt+2] | -7.5 |
| CCN(CC)CCNC(=O)c1ccc(C)c(OCc2ccccc2)c1[N+](=O)[O-] | 26.6 |
| CN(C)CCOC(=O)C(O)C1CCCCC1 (stereo not given) | 5.5 |
| CC(C)CC(C)Cc1ccncc1 (stereo not given) | 24.8 |
| CN1CC2(CO)C(c3ccccn3)N(C)C(c3ccccn3)C(CO)(C1)C2O (stereo not given) | -10.7 |
| Oc1ccc(N=Cc2ccc3ccccc3n2)cc1 | 19.1 |
| CCCCCN(CCCCC)CC(O)c1cc(-c2ccccc2)nc2c(Cl)cc(Cl)cc12 (stereo not given) | 26.5 |
| CCOC(=O)C1C(c2cc(OC)c(OC)c(OC)c2)c2cc3c(cc2OC1(C)OC)OCO3 (stereo not given) | -0.15 |
| C[CH2][GeH][CH2]C.C[CH2][Ge]([CH2]C)[CH2]C | 60.8 |
| CCOC(=O)C12CC(COc3ccc([N+](=O)[O-])cc3)ON1OC(COc1ccc([N+](=O)[O-])cc1)C2 (stereo not given) | 17.2 |
| CC1(c2ccccc2)OC1(C)c1ccccc1 (stereo not given) | -7.65 |
| CCNc1ccc(S(=O)(=O)O)cc1C(=O)O | 0 |
| CCC1([N+](=O)[O-])CC2C=CC1C2 (stereo not given) | -26 |
| CN(C)C1C(CO)C(CO)C1(C)C (stereo not given) | -3.9 |
